Laboratory results as given in PubChem BioAssay (EPA / NIEHS).
Inconclusive results are not listed. Activity calls are given as the source filed them. Rule for the calls, unless noted: active = hit-call score of the fitted dose curve at least 0.9, where 1 is the maximum; inconclusive = response in the unintended direction; inactive = score below 0.9.

Assays:
[1] = TOX21_p53_BLA_p2_viability: Viability Assessment in the Tox21 HCT-116 p53 Agonism Beta-lactamase Assay, Phase 2 (AID 2283591);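 note: compound exposure lasted 16 h at 37 °C; actives lower the ATP signal meaning cytotoxicity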
Summary of the method: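 HCT116 p53-bla cells, 4000/well, dosed after 5 h plating (217-fold dilution of DMSO stocks) and incubated 16 h at 37C. Viability taken as cellular ATP by CellTiter-Glo luminescence after 30 min RT; signal loss marks cytotoxicity.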

[2] = target: Cellular tumor antigen p53 (Homo sapiens) (UniProt P04637); assay: TOX21_p53_BLA_p2_ratio: Tox21 HCT-116 p53 Agonism Beta-lactamase Assay, Ratio, Phase 2 (AID 2283592)
Summary of the method: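 HCT116 p53-bla; 4000 cells/well; 5 h pre-incubation; cpd in DMSO, 217-fold dilution; 16 h 37C/5% CO2; CCF4-AM 2 h RT; Ex 405, Em 460/530 ratio; DMSO = baseline; positive fitting direction.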

[3] = TOX21_p53_BLA_p3_viability: Viability Assessment in the Tox21 HCT-116 p53 Agonism Beta-lactamase Assay, Phase 3 (AID 2283593);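 note: cells exposed to compound for 16 h before reading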
Summary of the method: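 HCT116 cells, 4000/well, dosed 5 h after plating by pin transfer (217-fold dilution from DMSO stock) and incubated 16 h at 37C, 5% CO2. Viability read as ATP luminescence with CellTiter-Glo after 30 min at room temperature.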

[4] = TOX21_p53_BLA_p4_viability: Viability Assessment in the Tox21 HCT-116 p53 Agonism Beta-lactamase Assay, Phase 4 (AID 2283597);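 note: hits lower the luminescence signal meaning cytotoxicity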
Summary of the method: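 Cells plated, 5 h pre-incubation; DMSO compounds pinned (217-fold dilution); 16 h, 37C/5% CO2; CCF4-AM 2 h RT; CellTiter-Glo 30 min RT; luminescence read.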

[5] = target: Cellular tumor antigen p53 (Homo sapiens) (UniProt P04637); assay: TOX21_p53_BLA_p5_ratio: Tox21 HCT-116 p53 Agonism Beta-lactamase Assay, Ratio, Phase 5 (AID 2283599)
Summary of the method: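 HCT-116 p53-bla cells (4000/well) plated 5 h, dosed with compound (217-fold DMSO dilution) for 16 h at 37 C; CCF4-AM substrate 2 h at room temperature. Activity is the 460/530 nm emission ratio (405 nm excitation), fitted in gain-of-signal direction versus DMSO.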

[6] = TOX21_p53_BLA_p5_viability: Viability Assessment in the Tox21 HCT-116 p53 Agonism Beta-lactamase Assay, Phase 5 (AID 2283600)
Summary of the method: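 4000 cells/well; 5 h pre-incubation; DMSO compounds pin-transferred, 217-fold dilution; 16 h, 37C/5% CO2; CCF4-AM 2 h RT; CellTiter-Glo 30 min RT; luminescence.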

[7] = target: Cellular tumor antigen p53 (Homo sapiens) (UniProt P04637); assay: TOX21_p53_BLA_p4_ratio: Tox21 HCT-116 p53 Agonism Beta-lactamase Assay, Ratio, Phase 4 (AID 2283601)
Summary of the method: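 HCT-116 p53 beta-lactamase reporter cells (4000/well) preincubated 5 h, then compound (217-fold dilution of DMSO stock) for 16 h at 37C. CCF4-AM substrate added 2 h at room temperature; 460/530 nm emission ratio fitted upward versus DMSO.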

[8] = target: Cellular tumor antigen p53 (Homo sapiens) (UniProt P04637); assay: TOX21_p53_BLA_p3_ratio: Tox21 HCT-116 p53 Agonism Beta-lactamase Assay, Ratio, Phase 3 (AID 2283596)
Summary of the method: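 HCT116 p53-bla cells (4000/well) given compound in DMSO (217-fold dilution) after 5 h, incubated 16 h at 37C. CCF4-AM substrate 2 h at room temperature; 460/530 nm emission ratio, gain fitted against DMSO.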

[9] = CCTE_Deisenroth_AIME_96WELL_CTox_Active: Cytotoxicity Assessment (CTOX) in CCTE's 96-well Estrogen Receptor Transactivation Assay with AIME metabolic competence (metabolism positive), Deisenroth Lab (AID 2284028)
Summary of the method: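 Chemicals (0.002–200 uM) were first incubated 2 h with alginate-immobilized phenobarbital/beta-naphthoflavone-induced male rat liver S9; conditioned medium then went onto VM7Luc4E2 cells for 24 h, with viability read by protease-substrate fluorescence, fitted bidirectionally.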

[10] = CCTE_Shafer_MEA_dev_firing_rate_mean: CCTE's Neural Network Formation Assay for Mean Firing Rate, Shafer Lab (AID 2284031; active = hit-call score of the fitted dose curve at least 0.9, where 1 is the maximum; inactive = score below 0.9)
Summary of the method: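 Developing rat cortical networks on MEA plates undergo 12-day compound exposure. Firing frequency, averaged across active electrodes, is integrated as area under the curve over four recording days, referenced to DMSO.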

[11] = CCTE_Shafer_MEA_dev_per_burst_spike_percent: CCTE's Neural Network Formation Assay for Percent of Spikes in a Burst, Shafer Lab (AID 2284032; active = hit-call score of the fitted dose curve at least 0.9, where 1 is the maximum; inactive = score below 0.9)
Summary of the method: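 Rat primary cortical neurons on 16-electrode MEA wells, dosed from plating day 0 for 12 days with renewal on DIV 5 and 9; spikes-in-bursts percentage averaged over bursting electrodes, collapsed as AUC across days 5, 7, 9, 12; loss direction versus DMSO.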

[12] = CCTE_Shafer_MEA_dev_active_electrodes_number: CCTE's Neural Network Formation Assay for Number of Active Electrodes, Shafer Lab (AID 2284040)
Summary of the method: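 Rat cortical primary cultures, 1.5 x 10^5 cells/well, PEI-coated MEA, laminin drop. Continuous exposure DIV 0–12; full media/compound change DIV 5, 9. Readout: electrodes with mean firing ≥5 spikes/min; AUC across days; loss vs DMSO.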

[13] = CCTE_Shafer_MEA_dev_burst_rate: CCTE's Neural Network Formation Assay for Burst Rate, Shafer Lab (AID 2284042; active = hit-call score of the fitted dose curve at least 0.9, where 1 is the maximum; inactive = score below 0.9)
Summary of the method: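 Cells plated, treated day 0; recorded DIV 5, 7, 9, 12; fed and re-treated DIV 5, 9. Endpoint: bursts per recording time, active-electrode well mean, trapezoidal AUC, fitted in decreasing direction against DMSO baseline.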

[14] = CCTE_Shafer_MEA_dev_bursting_electrodes_number: CCTE's Neural Network Formation Assay for Number of Bursting Electrodes, Shafer Lab (AID 2284043)
Summary of the method: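 Primary rat cortical neurons plated on 16-electrode MEA wells, exposed from day 0 with compound renewed at DIV 5 and 9. Electrodes bursting ≥1 burst per 2 min counted on days 5, 7, 9 and 12; trapezoidal AUC across days, fitted for loss versus DMSO.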

[15] = CCTE_Shafer_MEA_dev_per_burst_interspike_interval: CCTE's Neural Network Formation Assay for Burst Interspike Interval, Shafer Lab (AID 2284044; active = hit-call score of the fitted dose curve at least 0.9, where 1 is the maximum; inactive = score below 0.9;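 note: mean spike spacing inside bursts as AUC over recordings on days 5 7 9 12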)
Summary of the method: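 Neurons from rat cortex plated onto PEI-coated MEA wells with laminin […] at 1.5 x 10^5 cells/well, then treated from day 0. Media and compound fully replaced on DIV 5 and 9. Extracellular spontaneous firing recorded four times; interspike interval per burst summarised as AUC.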

[16] = CCTE_Shafer_MEA_dev_interburst_interval_mean: CCTE's Neural Network Formation Assay for Mean Interburst Interval, Shafer Lab (AID 2284046; active = hit-call score of the fitted dose curve at least 0.9, where 1 is the maximum; inactive = score below 0.9;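 note: well-mean interburst interval of bursting electrodes as AUC over four recording days; curve fitted for decrease in interburst interval relative to DMSO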)
Summary of the method: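 Developing rat cortical networks on 48-well MEAs receive compound from the day of plating. Burst intervals from each active electrode are averaged per well, and AUC over the recording days is fitted in the negative direction against DMSO.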

[17] = CCTE_Shafer_MEA_dev_network_spike_number: CCTE's Neural Network Formation Assay for Number of Network Spikes, Shafer Lab (AID 2284048; active = hit-call score of the fitted dose curve at least 0.9, where 1 is the maximum; inactive = score below 0.9)
Summary of the method: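 Primary rat cortical neurons on PEI/laminin 48-well MEA plates, dosed from plating day 0 for 12 days, renewed at DIV 5 and 9. Network spike counts recorded DIV 5, 7, 9, 12, collapsed as trapezoidal AUC; DMSO baseline.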

[18] = CCTE_Shafer_MEA_dev_network_spike_peak: CCTE's Neural Network Formation Assay for Mean Number of Electrodes in Network Spike, Shafer Lab (AID 2284049; active = hit-call score of the fitted dose curve at least 0.9, where 1 is the maximum; inactive = score below 0.9)
Summary of the method: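 Network-spike peak electrode count from recordings on days 5, 7, 9 and 12 was combined as trapezoidal area under the curve. Rat cortical cultures were treated continuously from plating, with compound renewed at each feed (DIV 5, 9); fits versus DMSO.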

[19] = CCTE_Shafer_MEA_dev_spike_duration_mean: CCTE's Neural Network Formation Assay for Mean Spike Duration, Shafer Lab (AID 2284051; active = hit-call score of the fitted dose curve at least 0.9, where 1 is the maximum; inactive = score below 0.9;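 note: mean network spike duration pooled as area under curve over DIV 5 to 12 recordings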)
Summary of the method: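 Readout is the average length of network spikes, clustered firing across electrodes, summed over DIV 5, 7, 9 and 12 as area under the curve. Neurons from rat cortex developed networks on MEA plates under continuous 12-day exposure.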

[20] = CCTE_Shafer_MEA_dev_network_spike_duration_std: CCTE's Neural Network Formation Assay for Standard Deviation of Network Spike Duration, Shafer Lab (AID 2284052; active = hit-call score of the fitted dose curve at least 0.9, where 1 is the maximum; inactive = score below 0.9;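 note: area under curve of spike duration SD across recording days 5 to 12; hits are decreases in network spike duration SD versus DMSO vehicle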)
Summary of the method: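 Read-out is the trapezoidal area-under-the-curve across recordings made on days 5, 7, 9 and 12, fitted in the negative direction against DMSO baseline. Neurons were primary rat cortical cells treated from day 0, with treatment renewed at each feed.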

[21] = CCTE_Shafer_MEA_dev_per_network_spike_spike_number_mean: CCTE's Neural Network Formation Assay for Mean Number of Spikes in a Network Spike, Shafer Lab (AID 2284053; active = hit-call score of the fitted dose curve at least 0.9, where 1 is the maximum; inactive = score below 0.9)
Summary of the method: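 Continuous twelve-day exposure of developing rat cortical networks grown over 16 microelectrodes per well; spontaneous firing is captured at four time points, and the per-network-spike spike number is integrated over development by trapezoidal AUC.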

[22] = CCTE_Shafer_MEA_dev_LDH: CCTE's Lactate Dehydrogenase Assay for Cytotoxicity in the Neural Network Formation Assay, Shafer Lab (AID 2284068);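 note: exposure for twelve days from plating with re-dosing on DIV 5 and 9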
Summary of the method: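 Cytotoxicity companion to network-formation recordings: rat cortical neurons received compound over 12 days of development, re-dosed at DIV 5 and 9 feeds. Viability was inferred from LDH enzyme activity relative to DMSO.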

[23] = CCTE_Shafer_MEA_dev_mutual_information_norm: CCTE's Neural Network Formation Assay for Mutual Information Normalization, Shafer Lab (AID 2284091; active = hit-call score of the fitted dose curve at least 0.9, where 1 is the maximum; inactive = score below 0.9)
Summary of the method: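 Primary rat cortical neurons on PEI-coated 48-well MEA plates, 1.5 x 10^5 cells/well, exposed from day 0 through day 12 with re-dosing at DIV 5 and 9. Mutual information between electrodes recorded days 5, 7, 9, 12; trapezoidal AUC, loss-of-signal fit versus DMSO.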

[24] = CCTE_Shafer_MEA_dev_correlation_coefficient_mean: CCTE's Neural Network Formation Assay for Mean Correlation Coefficient, Shafer Lab (AID 2284093; active = hit-call score of the fitted dose curve at least 0.9, where 1 is the maximum; inactive = score below 0.9)
Summary of the method: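 Read-out: well-mean correlation coefficient of spike trains between electrode pairs, collapsed over four recording days as trapezoidal area-under-the-curve. Developing rat cortical neuron networks grown on MEAs received test chemical continuously from plating.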

Measured: AC50

Cellular tumor antigen p53 (Homo sapiens), sequence (P04637 whole entry, looked up): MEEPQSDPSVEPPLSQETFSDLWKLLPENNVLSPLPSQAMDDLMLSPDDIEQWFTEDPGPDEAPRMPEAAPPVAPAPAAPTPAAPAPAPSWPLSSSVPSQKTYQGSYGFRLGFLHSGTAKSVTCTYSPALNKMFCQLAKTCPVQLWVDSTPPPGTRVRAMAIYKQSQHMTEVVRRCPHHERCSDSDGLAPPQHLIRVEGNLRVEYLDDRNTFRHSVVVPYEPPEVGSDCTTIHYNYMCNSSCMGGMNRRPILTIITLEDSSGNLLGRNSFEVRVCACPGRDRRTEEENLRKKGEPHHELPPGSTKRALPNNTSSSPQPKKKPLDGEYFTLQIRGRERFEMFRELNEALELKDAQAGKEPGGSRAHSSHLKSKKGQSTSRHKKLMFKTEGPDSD

CN1[C@@H]2CC[C@H]1CC(OC(=O)c1cc(Cl)cc(Cl)c1)C2 (stereo partly specified)
inactive: [1] | [2] | [3] | [4] | [5] | [6] | [7]

OC(c1ccccc1)(c1ccccc1)C1CN2CCC1CC2 (stereo unspecified)
inactive: [1] | [2] | [3] | [4] | [5] | [6] | [7]

CCOP(=S)(OCC)Oc1cc(C)nc(N(CC)CC)n1
inactive: [1] | [2] | [3] | [4] | [6] | [7]

ClCC(Br)CBr (stereo unspecified)
inactive: [1] | [2] | [3] | [4] | [6]

O=P1(N(CCCl)CCCl)NC(OO)CCO1 (stereo unspecified)
inactive: [1] | [2] | [3] | [4] | [5] | [6] | [7]

c1ccccc1
inactive: [1] | [2] | [3] | [8] | [7]

COc1cccc(C(=O)CCN[C@@H](C)[C@H](O)c2ccccc2)c1
inactive: [1] | [2] | [3] | [4] | [6] | [7]

c1ccc2c(c1)cc1ccc3cccc4ccc2c1c34
active: [2] 2050 nM | [5] 1560 nM | [7] 2390 nM
inactive: [1] | [3] | [4] | [6] | [9] | [10] | [11] | [12] | [13] | [14] | [15] | [16] | [17] | [18] | [19] | [20] | [21] | [22] | [23] | [24]
